Test results taken from PubChem BioAssay (NCI).
This is part of a sample that, as a whole, favours compounds with a hit. Of some 79,000 tested, about 15% had one in any assay. Activity calls are given as the source filed them. Cut-off read from the data, not from the text of the source: active = growth inhibition above about 70%; inactive = the rest.

Columns and labels:
[1] = NCI Yeast Anticancer Drug Screen. Data for the rad50 strain (AID 155);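 note: 0% = growth of vehicle-only cultures of the same strain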; details: S. cerevisiae rad50 strain growth inhibition; at 50.0 µM; stronger effect = higher value
Procedure, shortened: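 Growth of the mutant yeast was measured after compound exposure and referenced to vehicle-treated cultures.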

[2] = NCI Yeast Anticancer Drug Screen. Data for the mec2-1 strain (AID 157); details: S. cerevisiae mec2-1 strain, at 50.0 µM, stronger effect = higher value
Procedure, shortened: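 Growth inhibition is read against vehicle-treated controls after compound exposure of the mec2-1 yeast strain, which is defective in DNA damage repair or cell cycle control.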

[3] = NCI Yeast Anticancer Drug Screen. Data for the sgs1 mgt1 strain (AID 161);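 note: 0% = growth of cultures given vehicle only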; details: S. cerevisiae sgs1 mgt1 strain, at 50.0 µM, stronger effect = higher value
Procedure, shortened: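 Growth of a repair-deficient yeast mutant was monitored after compound treatment and expressed as inhibition relative to vehicle-treated cultures.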

[4] = NCI Yeast Anticancer Drug Screen. Data for the cln2 rad14 strain (AID 165);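 note: 0% = growth equal to vehicle treated cultures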; details: S. cerevisiae cln2 rad14 strain, at 50.0 µM, stronger effect = higher value
Procedure, shortened: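 Growth inhibition, relative to vehicle-treated controls, is the read-out. The test organism is a yeast strain with defined genetic alterations, cln2 rad14.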

[5] = NCI Yeast Anticancer Drug Screen. Data for the bub3 strain (AID 167); details: S. cerevisiae bub3 mutant strain, at 50.0 µM, stronger effect = higher value
Procedure, shortened: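 Whole-cell yeast assay. The mutant strain was incubated with compounds, and growth inhibition was determined by comparison with vehicle-treated cells.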

[6] = NCI Yeast Anticancer Drug Screen. Data for the mlh1 rad18 strain (AID 175); details: S. cerevisiae mlh1 rad18 strain growth inhibition; at 50.0 µM; stronger effect = higher value
Procedure, shortened: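 Cells of a genetically altered yeast strain, deficient in DNA damage repair, were treated with compound. Their growth was then compared with that of vehicle-treated cultures to give inhibition.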

Measured: growth inhibition

Cc1ccc(NC(=S)NC(=O)c2cccc([N+](=O)[O-])c2)cc1C
inactive: [1] 1.8% | [2] 15.5% | [3] 14.5% | [4] -26.7% | [5] 0.6% | [6] 11.7%

Cc1ccc(S(=O)(=O)c2c(N)c3nccn3c3nc4ccccc4nc23)cc1
inactive: [1] -52.2% | [2] -68.2% | [3] -77.5% | [4] -38.8% | [5] -62.1% | [6] -88.8%

CS(=O)(=O)OC1CCC2CCCC1(C(=O)O)C2 (stereo unspecified)
inactive: [1] 2.4% | [2] -6.6% | [3] -0.75% | [4] -30% | [5] -5.2% | [6] 9.25%

CN(C)c1ccc(/C=N/N=C2\C(=O)Nc3c(Cl)cc(Cl)cc32)cc1
active: [6] 78.8%
inactive: [1] 25.2% | [2] -0.25% | [3] 56.8% | [4] 43.1% | [5] 43.5%

CN(C)C(N)=Nc1ncnc2ccccc12
inactive: [1] -14.6% | [2] 15.2% | [3] 0.45% | [4] 15.7% | [5] -5.85% | [6] -1.8%

CCN(CC)CCNC(=O)c1cn2c(ccc3sc4ccccc4c(=O)c32)n1
inactive: [2] 57.5% | [3] 48.7% | [4] 38.3% | [5] 26.3% | [6] 28.8%
active: [1] 70.8%

CCC/C=C/C=C\C(=O)O[C@@H]1[C@@H](C)[C@]2(O)[C@@H]3C=C(C)C(=O)[C@H]3CC(COC(C)=O)=C[C@H]2[C@@H]2C(C)(C)[C@]12OC(C)=O
inactive: [1] 21.7% | [2] -4.9% | [3] -8.1% | [4] 11.9% | [5] -9.65% | [6] -26.2%

O=C1C(Cl)=C(NCCCN2CCN(CCCNC3=C(Cl)C(=O)c4ccccc4C3=O)CC2)C(=O)c2ccccc21
inactive: [1] 44.5% | [2] 27.8% | [3] 33.1% | [4] 9.45% | [5] 6.35% | [6] 33.6%

COC(=O)C1C2CC3C(C2=O)C31 (stereo unspecified)
inactive: [1] 6.45% | [2] -4.7% | [3] 4.45% | [4] 21.1% | [5] 20.4% | [6] 6.85%

C(=C(Sc1ccccc1)Sc1ccccc1)C(Sc1ccccc1)c1ccccc1 (stereo unspecified)
inactive: [1] 12.5% | [2] 21.9% | [3] -5.35% | [4] 10.8% | [5] 20.7% | [6] -13.6%

COC(=O)CCBr
inactive: [1] -19.8% | [2] 8.15% | [3] 28.8% | [4] -18.2% | [5] -1.9% | [6] 3.5%

CC(NCCCNC(C)C(=O)O)C(=O)O (stereo unspecified)
inactive: [1] 21.8% | [2] 1.45% | [3] 26.8% | [4] 32.3% | [5] 11.1% | [6] 13.4%

CC12NC(=O)NC1(C)NC(=O)N2 (stereo unspecified)
inactive: [1] -8.85% | [2] -6.3% | [3] -35.9% | [4] -38.9% | [5] -29.6% | [6] 11.6%

N#CC(C#N)SCc1ccccc1
inactive: [1] 17.1% | [2] 2.25% | [3] -5.4% | [4] 6.25% | [5] 9.3% | [6] 17.8%

O=C(O)CCn1ccc2ccccc21
inactive: [1] 3.65% | [2] -0.55% | [3] 4.8% | [4] 5.9% | [5] 3.1% | [6] 1.6%

CC(C)N=C(NC#N)NS(=O)(=O)c1cnccc1Nc1ccc(Cl)cc1
inactive: [1] -11.1% | [2] 18.8% | [3] -13% | [4] -1.9% | [5] -18.1% | [6] 24.8%

CC(C)(C)n1c(=O)n(C(=O)C(Cl)(Cl)Cl)n(C(=O)C(Cl)(Cl)Cl)c1=O
inactive: [1] -13.8% | [2] -16.6% | [3] -14.6% | [4] 19.1% | [5] -10.3% | [6] -4.45%

C#CCCOC1(OC)N=NC(C)(C)O1 (stereo unspecified)
inactive: [1] 1.05% | [2] 0.9% | [3] -6.95% | [4] 12.3% | [5] -2.65% | [6] -24.6%

CCOc1c[n+](C)c(/C=C/c2ccccc2)s1
inactive: [1] 3.15% | [2] -11.6% | [3] -3.25% | [4] -9.3% | [5] -0.45% | [6] -20.9%

OCC(O)C1OC(n2cnc3c(=S)nc[nH]c32)C(O)C1O (stereo unspecified)
inactive: [1] 2.85% | [2] -6.75% | [3] -3.8% | [4] -42.8% | [5] -6.5% | [6] -10.6%

CC(=O)OC1CCC2(C)C(=CCC3C2CCC2(C)C3CCC23SCCS3)C1 (stereo unspecified)
inactive: [1] 24% | [2] -3% | [3] 4.25% | [4] -60.1% | [5] -2.9% | [6] 9.6%

O=C(O)c1ccc(C2=Cc3cc(Cl)ccc3OC2)cc1
inactive: [1] 19.6% | [2] -5.1% | [3] -19.4% | [4] 26.2% | [5] -15.1% | [6] -11.1%

CC1(C)OC1(C(=O)C=[N+]=[N-])c1ccccc1 (stereo unspecified)
inactive: [1] -14.8% | [2] -17.8% | [3] -23.9% | [4] -15.8% | [5] -13.6% | [6] -29.4%

CC[N+](C)(CC)CCN1C(=O)CC[C@@]2(C)C1=CC[C@@H]1[C@@H]2CC[C@@]2(C)[C@H]1CC[C@]2(C)O
inactive: [1] 6.65% | [2] 8.8% | [3] 6.45% | [4] 29.5% | [5] 9.7% | [6] 12.1%

O=C1OC(c2ccccc2)=N/C1=C\c1ccc(F)cc1
inactive: [1] -10.4% | [2] -17.5% | [3] -1.75% | [4] -10.2% | [5] -19.3% | [6] -3.75%

C[Si](C)(C)c1ccc2c(c1O)C(=O)c1ccccc1C2=O
inactive: [1] 10.6% | [2] 16.9% | [3] 31.9% | [4] 53.6% | [5] -1.15% | [6] 3.3%

O=C(N/N=C\C(F)(F)F)c1ccncc1
inactive: [1] 0.85% | [2] -10.8% | [3] 4.65% | [4] -25% | [5] 1.5% | [6] 24.1%

O=S(=O)(O)c1cccc2c(O)cccc12
inactive: [1] -7.9% | [2] -2.9% | [3] 5.65% | [4] 34.9% | [5] 5.35% | [6] -32%

CCOC(=O)COc1cc2c(cc1C(C)c1cc(OC)c(OC)c(OC)c1)OCO2 (stereo unspecified)
inactive: [1] 34.6% | [2] 2.2% | [3] 10.3% | [4] 18.1% | [5] 34% | [6] 10.9%

Cc1ccc(NC(=S)N(C)C)cc1
inactive: [1] 14.5% | [2] 15.9% | [3] -10.6% | [4] -71.8% | [5] 22.4% | [6] -23.9%

CC(C)CC1CC(=O)C(=O)C(CC(C)C)C1 (stereo unspecified)
inactive: [1] 8.25% | [2] 0.5% | [3] 3.45% | [4] -17.5% | [5] 3.95% | [6] -1.05%

O=S1CCCO1 (stereo unspecified)
inactive: [1] -7.55% | [2] -8.6% | [3] -13.8% | [4] -41.2% | [5] 11% | [6] 0.3%

CCOC(=O)CCc1nc2ccccc2[nH]1
inactive: [1] 0.6% | [2] -0.6% | [3] -0.3% | [4] 3.7% | [5] 0.5% | [6] -4.25%

CCC(O)(c1ccc(OC)cc1)C(c1ccccc1)c1ccccn1 (stereo unspecified)
inactive: [1] -1.3% | [2] -8.8% | [3] 6.5% | [4] -16.5% | [5] 2.8% | [6] -0.65%

OC(CC1=NCCS1)(c1ccccc1)c1ccccc1
active: [1] 98% | [2] 98.8% | [3] 96.8% | [4] 98.1% | [5] 98.2% | [6] 98.2%

CCC(C)C1CCCCC1OC(=O)CCl (stereo unspecified)
inactive: [1] -5.45% | [2] -14.8% | [3] -16.3% | [4] 0.05% | [5] -9.55% | [6] -18.6%

CCCCCCCCCCC#N
inactive: [1] 15.2% | [2] -8.4% | [3] -5.6% | [4] 14.6% | [5] 9.15% | [6] -17.6%

CO/N=C(\C(=O)OC(=NC1CCCCC1)NC1CCCCC1)c1csc(NC(c2ccccc2)(c2ccccc2)c2ccccc2)n1
inactive: [1] -5.15% | [2] -7.85% | [3] -5.4% | [4] -7.8% | [5] -0.3% | [6] -6.5%

O=C(Nc1cccc2ccccc12)OCC1CC1
inactive: [1] -4% | [2] 22.8% | [3] -4.55% | [4] -6.2% | [5] -34.9% | [6] -4.4%

O=c1sccc2ccccc12
inactive: [1] 28.1% | [2] 25.4% | [3] 2.5% | [4] 9.4% | [5] 10.3% | [6] 1.35%

CC(C)=Cc1cc(-c2cc(C=C(C)C)on2)no1
inactive: [1] 8.1% | [2] -7.05% | [3] 3.85% | [4] 1.15% | [5] -8% | [6] 4%
